Molecules are shown by their SMILES. Active and inactive are the calls of the source. The calls were made as follows: active = hit-call score of the fitted dose curve at least 0.9, where 1 is the maximum; inactive = score below 0.9.

Assay [1] can be described thus: ATG_GLI_CIS: Attagene CIS-FACTORIAL HepG2 Assay for human Zinc Finger Protein GLI1 (AID 2282945). The conditions noted are these: HepG2, Attagene cis-factorial reporter mRNA, GLI element; actives raise or lower the signal. In outline:
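HepG2 cells transiently transfected with cis-promoter multiplexed reporter units report endogenous transcription factor activity. After 24 h chemical exposure, reporter mRNA was quantified by RT-PCR, 6-FAM labelling, HpaI digestion and capillary electrophoresis, with bidirectional fitting against DMSO.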

Assay [2] has as its target Bile acid receptor (Homo sapiens) (UniProt Q96RI1). Kind of assay: ATG_IR1_CIS: Attagene CIS-FACTORIAL HepG2 Assay for human Nuclear Receptor Subfamily 1 Group H Member 4 (NR1H4), IR1 submotif (AID 2282946). The conditions noted are these: IR1 reporter transcription, actives raise or lower the signal. In a few lines: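 Transient MRTU transfection, HepG2; 24 h dosing; RNA → RT-PCR → 6-FAM primer extension → HpaI digest → capillary electrophoresis fluorescence. Gain/loss of signal fitted relative to DMSO.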

The nature of assay [3]: ATG_GRE_CIS: Attagene CIS-FACTORIAL HepG2 Assay for human Glucocorticoid Response Elements (GRE) (AID 2282947). To be noted: HepG2 GRE cis-reporter, Attagene multiplex mRNA; actives raise or lower the signal. In a few lines: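 HepG2 cells transiently transfected with multiple cis-promoter reporter units measure endogenous TF activity; 24 h compound exposure. Reporter mRNA quantified by RT-PCR, FAM labelling, HpaI digestion and capillary electrophoresis; bidirectional fit vs DMSO baseline.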

Assay [4] is described as follows: ATG_ISRE_CIS: Attagene CIS-FACTORIAL HepG2 Assay for human Interferon Regulatory Factor 1 (IRF1) binding to an Interferon-Stimulated Response Element (ISRE) (AID 2282948). The conditions noted are these: HepG2 ISRE cis-reporter (Attagene), mRNA transcription readout; actives raise or lower the signal. In a few lines: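 Transiently transfected HepG2 cells carrying cis-element reporter units, dosed 24 hours. Reporter mRNA quantified by RT-PCR, fluorescent primer extension, HpaI digestion and capillary electrophoresis. Bidirectional fitting relative to DMSO.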

Assay [5] can be described thus: ATG_M_32_CIS: Attagene CIS-FACTORIAL HepG2 Assay for M32 Transcription Factor (Internal Marker) (AID 2282949).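 Also: background control marker of the multiplexed CIS panel rather than a real target.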 The conditions noted are these: HepG2 Attagene cis-factorial M32 reporter, mRNA; actives raise or lower the signal. In a few lines:
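Internal background marker read-out: RT-PCR/capillary electrophoresis fluorescence of reporter transcripts from transiently transfected HepG2 cells after 24 h chemical exposure. Activity fitted bidirectionally relative to DMSO negative control.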

Assay [6] in a line: ATG_M_06_CIS: Attagene CIS-FACTORIAL HepG2 Assay for M06 Transcription Factor (Internal Marker) (AID 2282950). To be noted: HepG2 Attagene CIS-FACTORIAL M06 internal marker reporter; actives raise or lower the signal. In outline:
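Fluorescence-labelled RT-PCR products from cis-promoter reporter units, cut with HpaI and resolved by capillary electrophoresis, give the signal. Cells are human HepG2, dosed for 24 h. Serves as background control, fitted relative to DMSO.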

Assay [7] has as its target Hypoxia-inducible factor 1-alpha (Homo sapiens) (UniProt Q16665). Put plainly: ATG_HIF1a_CIS: Attagene CIS-FACTORIAL HepG2 Assay for human Hypoxia Inducible Factor 1 (HIF1A) (AID 2282951). The conditions noted are these: HepG2 Attagene cis-factorial HIF1a reporter transcription; actives raise or lower the signal. In outline: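 Transient MRTU transfection of human HepG2 liver cells, 24 h compound treatment, then total RNA isolation, oligo(dT) reverse transcription, PCR amplification, fluorescent labelling and capillary electrophoresis of reporter fragments. Gain or loss relative to DMSO.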

The target of assay [8] is Hepatocyte nuclear factor 6 (Homo sapiens) (UniProt Q9UBC0). Put plainly: ATG_HNF6_CIS: Attagene CIS-FACTORIAL HepG2 Assay for human Hepatocyte Nuclear Factor 6 (HNF6) (AID 2282952). To be noted: HepG2 Attagene cis-factorial HNF6 reporter transcription; actives raise or lower the signal. In a few lines: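 HepG2 cells transiently transfected with cis-element-driven multiplexed reporter units measuring endogenous transcription factor activity. After 24 h exposure, reporter mRNA quantified by RT-PCR, FAM-labelled fragments and capillary electrophoresis; bidirectional fitting versus DMSO.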
Chain of Hepatocyte nuclear factor 6 (Homo sapiens) (Q9UBC0 whole entry, looked up, the tested form may be a part): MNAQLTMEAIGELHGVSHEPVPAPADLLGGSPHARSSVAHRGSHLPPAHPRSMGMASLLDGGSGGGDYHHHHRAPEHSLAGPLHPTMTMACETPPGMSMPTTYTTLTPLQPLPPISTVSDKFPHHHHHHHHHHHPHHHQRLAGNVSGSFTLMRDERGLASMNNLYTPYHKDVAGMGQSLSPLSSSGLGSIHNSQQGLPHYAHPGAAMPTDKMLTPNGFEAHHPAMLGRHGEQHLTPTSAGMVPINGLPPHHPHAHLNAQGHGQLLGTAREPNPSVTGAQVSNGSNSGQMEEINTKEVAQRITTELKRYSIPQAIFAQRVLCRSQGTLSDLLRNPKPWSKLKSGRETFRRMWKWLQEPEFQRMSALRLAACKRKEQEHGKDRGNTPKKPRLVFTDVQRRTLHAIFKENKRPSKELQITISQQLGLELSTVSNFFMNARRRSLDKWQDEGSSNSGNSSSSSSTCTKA

The nature of assay [9]: ATG_MRE_CIS: Attagene CIS-FACTORIAL HepG2 Assay for human Metal Responsive Element (MRE) (AID 2282954). The conditions noted are these: HepG2 MRE cis-reporter transcription, Attagene multiplex; actives raise or lower the signal. In a few lines: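 HepG2 cells transiently transfected with multiple cis-element reporter units measure endogenous MTF1-driven transcription. After 24 h compound exposure, reporter mRNA is quantified by RT-PCR with 6-FAM labelling, HpaI digestion and capillary electrophoresis; bidirectional fits versus DMSO.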

A short description of assay [10]: ATG_PBREM_CIS: Attagene CIS-FACTORIAL HepG2 Assay for human Phenobarbital-responsive Enhancer Module (PBREM) (AID 2282955). To be noted: HepG2 PBREM cis-reporter, Attagene multiplexed transcription; actives raise or lower the signal. In a few lines: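 Endogenous transcription factors in human liver HepG2 cells drive a PBREM cis-element reporter, whose transcript level after 24 h treatment is quantified by RT-PCR with capillary electrophoresis; activity fitted in both directions against DMSO.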

The target of assay [11] is Paired box protein Pax-6 (Homo sapiens) (UniProt P26367). Put plainly: ATG_Pax6_CIS: Attagene CIS-FACTORIAL HepG2 Assay for human Paired Box 6 (PAX6) (AID 2282956). The conditions noted are these: HepG2 CIS-FACTORIAL PAX6 reporter transcription, RNA readout; actives raise or lower the signal. In outline: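 HepG2 cells transiently transfected with cis-promoter-driven multiplexed reporter units sensing endogenous transcription factor activity; 24 h chemical exposure. Reporter mRNA quantified by RT-PCR, 6-FAM labelling, HpaI digestion and capillary electrophoresis; bidirectional fit versus DMSO baseline.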
Chain of Paired box protein Pax-6 (Homo sapiens) (P26367 whole entry, looked up): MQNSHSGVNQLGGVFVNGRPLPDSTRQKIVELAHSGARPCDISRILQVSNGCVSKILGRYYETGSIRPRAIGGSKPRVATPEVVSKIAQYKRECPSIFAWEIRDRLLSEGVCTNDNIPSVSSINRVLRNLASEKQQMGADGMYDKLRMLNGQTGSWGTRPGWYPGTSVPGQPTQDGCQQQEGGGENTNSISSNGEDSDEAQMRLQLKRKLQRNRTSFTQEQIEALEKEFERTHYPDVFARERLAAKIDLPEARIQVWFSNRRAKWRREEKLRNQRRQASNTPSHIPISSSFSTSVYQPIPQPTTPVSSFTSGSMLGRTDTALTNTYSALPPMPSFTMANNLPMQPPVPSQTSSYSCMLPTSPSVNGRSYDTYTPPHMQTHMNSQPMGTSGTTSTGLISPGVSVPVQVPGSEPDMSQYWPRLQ

A short description of assay [12]: ATG_PXRE_CIS: Attagene CIS-FACTORIAL HepG2 Assay for human Pregnane X Receptor Element (PXRE) (AID 2282957). The conditions noted are these: HepG2 Attagene CIS-FACTORIAL PXRE reporter, mRNA; actives raise or lower the signal. In a few lines:
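HepG2 cells transiently transfected with cis-element-driven multiplexed reporter units; after 24 h chemical exposure, reporter mRNA measured by RT-PCR, 6-FAM labelling, HpaI digestion and capillary electrophoresis. Bidirectional fitting relative to DMSO.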

Assay [13] can be described thus: ATG_PPRE_CIS: Attagene CIS-FACTORIAL HepG2 Assay for human Peroxisome Proliferator-activated Response Element (PPRE) (AID 2282958). The conditions noted are these: HepG2 PPRE cis-element reporter, Attagene transcription factor profiling; actives raise or lower the signal. In outline: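 HepG2, transient MRTU transfection (cis promoter elements, endogenous TFs). 24 h dosing. RNA → oligo(dT) RT → PCR → 6-FAM primer extension → HpaI digest → CE. Bidirectional fit vs DMSO.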

The nature of assay [14]: ATG_Sox_CIS: Attagene CIS-FACTORIAL HepG2 Assay for human SRY-box transcription factor (SOX) (AID 2282960). To be noted: HepG2 Attagene cis-factorial SOX reporter, mRNA; actives raise or lower the signal. In a few lines: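 Endogenous factor activity in human liver HepG2 cells carrying transfected cis-regulated reporter units. RNA taken 24 h post-dose, reverse-transcribed, PCR-amplified and sized by capillary electrophoresis. Gain or loss of signal fitted relative to DMSO.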

The target in assay [15] is Transcription factor Sp1 (Homo sapiens) (UniProt P08047). Put plainly: ATG_Sp1_CIS: Attagene CIS-FACTORIAL HepG2 Assay for human Specificity Protein 1 (Sp1) (AID 2282961). To be noted: HepG2 Sp1 cis-reporter transcription, actives raise or lower the signal. In a few lines:
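Transient MRTU-transfected HepG2, 24 h compound exposure. Total RNA → oligo(dT) RT → PCR of reporter → 6-FAM primer extension → HpaI digest → CE. Endpoint fitted both directions vs DMSO.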

Assay [16] can be described thus: ATG_SREBP_CIS: Attagene CIS-FACTORIAL HepG2 Assay for human Sterol Regulatory Element Binding (SREBP) (AID 2282962). The conditions noted are these: HepG2 Attagene cis-factorial SREBP reporter, mRNA; actives raise or lower the signal. In outline: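 HepG2 cells transiently transfected with multiplexed cis-promoter reporter units sensing endogenous transcription factors; reporter mRNA measured 24 h after dosing by RT-PCR, 6-FAM labeling, HpaI digestion and capillary electrophoresis. Bidirectional fit versus DMSO.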

Assay [17] deals with Signal transducer and activator of transcription 3 (Homo sapiens) (UniProt P40763). Kind of assay: ATG_STAT3_CIS: Attagene CIS-FACTORIAL HepG2 Assay for human Signal Transducer and Activator of Transcription 3 (STAT3) (AID 2282963). To be noted: HepG2, Attagene cis-factorial STAT3 reporter transcription; actives raise or lower the signal. In a few lines: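 HepG2 cells transiently transfected with cis-element-driven multiple reporter transcription units; after 24 h chemical exposure, reporter mRNA measured by RT-PCR, 6-FAM primer-extension labelling, HpaI digestion and capillary electrophoresis. Bidirectional fitting versus DMSO baseline.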
Chain of Signal transducer and activator of transcription 3 (Homo sapiens) (P40763 whole entry, looked up): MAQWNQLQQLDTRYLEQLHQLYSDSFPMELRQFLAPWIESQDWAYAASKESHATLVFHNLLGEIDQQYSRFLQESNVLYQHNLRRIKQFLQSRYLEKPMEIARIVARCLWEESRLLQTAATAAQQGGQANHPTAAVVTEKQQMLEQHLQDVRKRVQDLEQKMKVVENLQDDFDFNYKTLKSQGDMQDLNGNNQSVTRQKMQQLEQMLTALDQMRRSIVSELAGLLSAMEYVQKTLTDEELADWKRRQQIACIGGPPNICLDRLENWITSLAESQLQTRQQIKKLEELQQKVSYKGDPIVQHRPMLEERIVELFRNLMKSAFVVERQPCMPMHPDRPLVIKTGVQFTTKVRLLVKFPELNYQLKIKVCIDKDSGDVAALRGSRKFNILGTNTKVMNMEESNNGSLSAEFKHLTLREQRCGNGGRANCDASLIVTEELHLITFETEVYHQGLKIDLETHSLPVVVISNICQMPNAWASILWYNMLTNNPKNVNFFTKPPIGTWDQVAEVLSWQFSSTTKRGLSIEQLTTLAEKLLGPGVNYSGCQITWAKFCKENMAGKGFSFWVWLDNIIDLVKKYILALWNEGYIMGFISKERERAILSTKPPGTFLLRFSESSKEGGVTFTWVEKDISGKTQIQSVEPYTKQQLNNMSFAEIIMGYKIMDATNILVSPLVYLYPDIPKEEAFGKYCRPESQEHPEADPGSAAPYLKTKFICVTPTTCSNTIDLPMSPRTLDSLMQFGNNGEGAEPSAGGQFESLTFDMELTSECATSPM

The nature of assay [18]: ATG_TA_CIS: Attagene CIS-FACTORIAL HepG2 Assay for human TA Basal Promoter (AID 2282964). To be noted: HepG2 Attagene CIS-factorial TA basal promoter reporter; actives raise or lower the signal. In outline: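 Multiplexed mRNA reporter assay, HepG2, 24 h. Reporter cDNA amplified, 6-FAM primer-extended, HpaI-cut, CE-sized; DMSO = negative control and baseline.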
Assay [19] deals with Heat shock factor protein 1 (Homo sapiens) (UniProt Q00613). Kind of assay: ATG_HSE_CIS: Attagene CIS-FACTORIAL HepG2 Assay for human Heat Shock Transcription Factor 1 (HSE) (AID 2282953). The conditions noted are these: HepG2 HSE cis-reporter, Attagene RNA transcription; actives raise or lower the signal. In a few lines: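 After a 24 h incubation with test chemical, transfected HepG2 cells were harvested for RNA; reporter transcripts were measured by RT-PCR and capillary electrophoresis. Values reflect gain or loss of signal relative to DMSO.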
Chain of Heat shock factor protein 1 (Homo sapiens) (Q00613 whole entry, looked up): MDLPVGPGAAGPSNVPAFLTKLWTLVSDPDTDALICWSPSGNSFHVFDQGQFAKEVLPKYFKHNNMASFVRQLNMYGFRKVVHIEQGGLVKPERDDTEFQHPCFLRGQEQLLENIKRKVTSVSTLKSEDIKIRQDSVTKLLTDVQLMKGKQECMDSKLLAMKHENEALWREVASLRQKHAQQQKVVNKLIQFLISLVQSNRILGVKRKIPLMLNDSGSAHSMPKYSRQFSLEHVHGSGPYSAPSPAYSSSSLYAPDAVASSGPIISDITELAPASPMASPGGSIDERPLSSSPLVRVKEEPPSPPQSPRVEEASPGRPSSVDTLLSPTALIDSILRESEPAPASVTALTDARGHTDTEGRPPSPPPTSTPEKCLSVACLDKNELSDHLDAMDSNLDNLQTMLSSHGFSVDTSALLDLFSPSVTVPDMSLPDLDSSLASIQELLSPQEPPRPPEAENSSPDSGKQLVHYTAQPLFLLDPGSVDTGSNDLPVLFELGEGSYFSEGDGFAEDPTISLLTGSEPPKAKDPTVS

A short description of assay [20]: ATG_RORE_CIS: Attagene CIS-FACTORIAL HepG2 Assay for human RAR-related Orphan Receptor Element (RORE) (AID 2282959). To be noted: HepG2 Attagene cis-factorial RORE reporter, mRNA; actives raise or lower the signal. In outline:
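Transient MRTU transfection of human HepG2 liver cells (FuGene 6); 24 h compound exposure; TriZol RNA, oligo(dT) RT, PCR, FAM labeling, HpaI cut, CE fragment analysis. DMSO = negative control/baseline.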

Chain of Bile acid receptor (Homo sapiens) (Q96RI1 whole entry, looked up): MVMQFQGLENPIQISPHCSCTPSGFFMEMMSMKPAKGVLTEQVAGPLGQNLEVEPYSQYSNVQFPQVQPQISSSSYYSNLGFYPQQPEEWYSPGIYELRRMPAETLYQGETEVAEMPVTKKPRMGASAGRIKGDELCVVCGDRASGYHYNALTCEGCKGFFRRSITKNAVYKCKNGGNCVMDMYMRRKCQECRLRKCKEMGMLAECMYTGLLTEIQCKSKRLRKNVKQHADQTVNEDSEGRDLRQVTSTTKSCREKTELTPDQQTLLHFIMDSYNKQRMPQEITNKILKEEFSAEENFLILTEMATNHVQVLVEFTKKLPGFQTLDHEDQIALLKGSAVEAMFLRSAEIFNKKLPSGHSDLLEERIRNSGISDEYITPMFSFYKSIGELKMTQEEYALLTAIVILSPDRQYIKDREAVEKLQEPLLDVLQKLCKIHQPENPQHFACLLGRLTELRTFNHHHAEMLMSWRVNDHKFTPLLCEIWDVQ
Chain of Transcription factor Sp1 (Homo sapiens) (P08047 whole entry, looked up): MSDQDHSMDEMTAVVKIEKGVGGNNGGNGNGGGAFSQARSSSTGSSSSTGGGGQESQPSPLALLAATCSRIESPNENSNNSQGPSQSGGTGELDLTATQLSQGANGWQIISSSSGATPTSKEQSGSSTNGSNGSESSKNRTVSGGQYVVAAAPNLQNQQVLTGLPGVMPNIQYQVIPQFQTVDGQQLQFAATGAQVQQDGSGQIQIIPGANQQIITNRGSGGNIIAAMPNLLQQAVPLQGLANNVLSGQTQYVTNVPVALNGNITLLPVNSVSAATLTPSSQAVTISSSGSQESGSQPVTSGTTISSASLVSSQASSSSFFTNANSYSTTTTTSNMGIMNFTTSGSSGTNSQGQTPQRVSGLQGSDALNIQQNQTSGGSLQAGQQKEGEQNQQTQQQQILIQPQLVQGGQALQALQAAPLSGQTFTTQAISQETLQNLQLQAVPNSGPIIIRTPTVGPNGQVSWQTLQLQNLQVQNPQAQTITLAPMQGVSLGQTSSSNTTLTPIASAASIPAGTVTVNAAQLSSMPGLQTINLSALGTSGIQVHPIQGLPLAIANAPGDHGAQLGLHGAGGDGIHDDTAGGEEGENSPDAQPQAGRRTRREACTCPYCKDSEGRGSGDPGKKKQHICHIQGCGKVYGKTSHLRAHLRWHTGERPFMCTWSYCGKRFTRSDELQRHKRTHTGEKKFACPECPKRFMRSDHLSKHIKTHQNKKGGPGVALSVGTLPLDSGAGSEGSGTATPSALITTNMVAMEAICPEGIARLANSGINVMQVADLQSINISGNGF
Chain of Hypoxia-inducible factor 1-alpha (Homo sapiens) (Q16665 whole entry, looked up, the tested form may be a part): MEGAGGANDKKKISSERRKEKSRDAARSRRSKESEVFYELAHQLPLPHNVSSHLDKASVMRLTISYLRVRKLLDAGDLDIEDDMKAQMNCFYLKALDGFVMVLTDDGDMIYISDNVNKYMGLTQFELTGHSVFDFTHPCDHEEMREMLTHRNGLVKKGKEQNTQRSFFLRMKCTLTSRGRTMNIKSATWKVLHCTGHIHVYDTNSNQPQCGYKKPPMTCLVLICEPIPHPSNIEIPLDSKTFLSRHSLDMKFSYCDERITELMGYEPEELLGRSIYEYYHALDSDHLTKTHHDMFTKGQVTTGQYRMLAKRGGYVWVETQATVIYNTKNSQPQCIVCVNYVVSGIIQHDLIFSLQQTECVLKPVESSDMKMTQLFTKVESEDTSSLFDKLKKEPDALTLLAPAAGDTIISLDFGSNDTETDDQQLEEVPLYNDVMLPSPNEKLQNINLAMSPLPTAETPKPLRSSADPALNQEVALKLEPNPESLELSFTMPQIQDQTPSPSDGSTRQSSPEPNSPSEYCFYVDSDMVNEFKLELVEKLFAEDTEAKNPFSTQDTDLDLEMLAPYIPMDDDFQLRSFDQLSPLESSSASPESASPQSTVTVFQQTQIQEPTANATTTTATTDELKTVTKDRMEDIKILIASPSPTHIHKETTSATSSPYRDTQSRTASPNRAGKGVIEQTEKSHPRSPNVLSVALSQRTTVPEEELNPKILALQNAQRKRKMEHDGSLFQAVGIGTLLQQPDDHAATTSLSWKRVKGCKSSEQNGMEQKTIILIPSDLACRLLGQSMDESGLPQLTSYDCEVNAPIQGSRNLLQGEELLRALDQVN

As for `CCC(C)(O)CCCC(C)C` (stereo not given), the compound was classed as inactive in assay [1], in [2], in assay [3], in assay [4], in assay [5] and in assay [6]. The compound was classed as inactive in assay [7], in assay [8], in [9], in assay [10], in assay [11] and in [12]. Besides, the outcome in [13], in assay [14], in [15], in assay [16], in assay [17] and in assay [18] was inactive.

For `CC/C=C\C/C=C\C/C=C\CCCCCCCC(=O)OC`, the outcome in assay [1], in assay [3], in assay [4], in [5], in assay [6] and in [8] was inactive. Further, the call in assay [9], in [11], in assay [13], in [14], in assay [16] and in [17] was inactive. Further, the outcome in [18] was inactive. The half-maximal activity concentration (AC50) in assay [2] was 25.7 µM (active); in assay [7], 34 µM (active); in [19] it was 74.9 µM (active); in assay [12], 7.37 µM (active); in assay [20], 164 µM (active); in [15], 128 µM (active).

Consider `CCNc1nc(NC(C)(C)C)nc(OC)n1`, for which the compound was classed as inactive in [1], in assay [2], in assay [3], in assay [4], in [5] and in assay [6]. For the same compound, the result in assay [7], in [8], in assay [19], in assay [9], in assay [10] and in [13] was inactive. For the same compound, the compound was classed as inactive in assay [15], in assay [16], in [17] and in assay [18]. The half-maximal activity concentration (AC50) in assay [12] was 10.3 µM (active).

As to `CN(C)Cc1cc(CN(C)C)c(O)c(CN(C)C)c1`, the compound was classed as inactive in assay [1], in assay [2], in assay [3], in [4], in assay [5] and in assay [6]. Besides, the compound was classed as inactive in assay [8], in assay [19], in assay [9], in assay [10], in [11] and in [14]. Further, the compound was classed as inactive in assay [15], in [16], in assay [17] and in assay [18].
